Measured values from PubChem BioAssay AID1159580 (chemical genetic matrix, 2015).
The campaign covered roughly 5,500 compounds. About 2,000 (36%) were called active. Not shown: some 18% with an inconclusive outcome. Rule as the data show it: active = normalized growth mostly below about 0.91 (no sharp cut-off); inconclusive = no clear call, values can overlap the other calls; inactive = mostly above about 0.92. Some of the results follow.

Test: chemical genetic growth profiling, strain panel (AID 1159580);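 also: tested at 20 µM; growth read once vehicle control cultures reached saturation at 30 °C; 1 = growth at the plate median or of vehicle wells; lower values mean less growth of the strain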
Conditions: growth OD

Measured: normalized growth

CC1=NN(c2ccccc2)C(=O)C1
inactive: S. cerevisiae deletion strains, locus YJR075W, strain HOC1, active compounds read low 0.979 | S. cerevisiae deletion strains, locus YKL009W, strain mrt4, active compounds read low 0.991 | S. cerevisiae deletion strains, locus YKL068W, active compounds read low 0.98 | S. cerevisiae deletion strains, locus YKL085W, strain MDH1 (second series), active compounds read low 0.963 | S. cerevisiae deletion strains, locus YKL085W, strain MDH1, active compounds read low 0.963 | S. cerevisiae deletion strains, locus YKL160W, strain elf1, active compounds read low 0.951 | S. cerevisiae deletion strains, locus YKL190W, strain CNB1, active compounds read low 0.994 | S. cerevisiae deletion strains, locus YKR001C, strain vps1, active compounds read low 0.961 | S. cerevisiae deletion strains, locus YKR026C, strain gcn3, active compounds read low 0.994 | S. cerevisiae deletion strains, locus YKR091W, strain srl3, active compounds read low 0.986 | S. cerevisiae deletion strains, locus YLL001W, strain dnm1, active compounds read low 0.951 | S. cerevisiae deletion strains, locus YLL026W, active compounds read low 0.984 | S. cerevisiae deletion strains, locus YLL041C, strain sdh2, active compounds read low 0.99 | S. cerevisiae deletion strains, locus YLR027C, strain aat2, active compounds read low 0.994 | S. cerevisiae deletion strains, locus YLR039C, strain RIC1, active compounds read low 0.782 | S. cerevisiae deletion strains, locus YLR058C, strain SHM2, active compounds read low 0.965 | S. cerevisiae deletion strains, locus YLR102C, strain apc9, active compounds read low 1 | S. cerevisiae deletion strains, locus YLR221C, strain rsa3, active compounds read low 0.961 | S. cerevisiae deletion strains, locus YLR258W, strain gsy2, active compounds read low 0.957 | S. cerevisiae deletion strains, locus YLR262C, strain YPT6 (second series), active compounds read low 0.915 | S. cerevisiae deletion strains, locus YLR262C, strain YPT6, active compounds read low 0.725 | S. cerevisiae deletion strains, locus YLR268W, strain sec22, active compounds read low 0.908 | S. cerevisiae deletion strains, locus YLR320W, strain mms22, active compounds read low 0.962 | S. cerevisiae deletion strains, locus YLR330W, strain CHS5, active compounds read low 0.988 | S. cerevisiae deletion strains, locus YLR342W, strain FKS1 (second series), active compounds read low 0.832 | S. cerevisiae deletion strains, locus YLR342W, strain FKS1, active compounds read low 0.987 | S. cerevisiae deletion strains, locus YLR357W, strain rsc2, active compounds read low 1 | S. cerevisiae deletion strains, locus YLR370C, strain arc18, active compounds read low 0.987 | S. cerevisiae deletion strains, locus YLR371W, strain rom2, active compounds read low 0.913 | S. cerevisiae deletion strains, locus YLR384C, strain iki3, active compounds read low 0.982 | S. cerevisiae deletion strains, locus YML016C, strain PPZ1, active compounds read low 0.979 | S. cerevisiae deletion strains, locus YML032C, strain rad52, active compounds read low 0.922 | S. cerevisiae deletion strains, locus YML120C, strain ndi1, active compounds read low 0.974 | S. cerevisiae deletion strains, locus YML124C, strain tub3, active compounds read low 0.984 | S. cerevisiae deletion strains, locus YMR058W, strain fet3, active compounds read low 0.922 | S. cerevisiae deletion strains, locus YMR078C, strain ctf18, active compounds read low 0.969 | S. cerevisiae deletion strains, locus YMR125W, strain sto1, active compounds read low 0.998 | S. cerevisiae deletion strains, locus YMR129W, active compounds read low 0.996 | S. cerevisiae deletion strains, locus YMR205C, strain PFK2, active compounds read low 0.958 | S. cerevisiae deletion strains, locus YMR223W, strain ubp8, active compounds read low 0.925 | S. cerevisiae deletion strains, locus YMR231W, strain pep5, active compounds read low 0.984 | S. cerevisiae deletion strains, locus YMR263W, strain SAP30, active compounds read low 0.97 | S. cerevisiae deletion strains, locus YMR307W, strain GAS1, active compounds read low 0.7 | S. cerevisiae deletion strains, locus YNL067W, strain RPL9B, active compounds read low 0.992 | S. cerevisiae deletion strains, locus YNL071W, strain lat1, active compounds read low 0.922 | S. cerevisiae deletion strains, locus YNL128W, strain TEP1, active compounds read low 0.969 | S. cerevisiae deletion strains, locus YNL209W, strain ssb2, active compounds read low 0.993 | S. cerevisiae deletion strains, locus YNL233W, strain BNI4, active compounds read low 0.993 | S. cerevisiae deletion strains, locus YNL248C, strain rpa49, active compounds read low 0.973 | S. cerevisiae deletion strains, locus YNL250W, strain rad50, active compounds read low 0.957 | S. cerevisiae deletion strains, locus YNL271C, strain bni1, active compounds read low 0.925 | S. cerevisiae deletion strains, locus YNL298W, strain CLA4, active compounds read low 0.951 | S. cerevisiae deletion strains, locus YNL322C, strain KRE1 (second series), active compounds read low 0.977 | S. cerevisiae deletion strains, locus YNL322C, strain KRE1, active compounds read low 0.985 | S. cerevisiae deletion strains, locus YNR049C, strain mso1, active compounds read low 0.992 | S. cerevisiae deletion strains, locus YNR052C, strain pop2, active compounds read low 0.942 | S. cerevisiae deletion strains, locus YOL006C, strain TOP1, active compounds read low 0.997 | S. cerevisiae deletion strains, locus YOL012C, strain htz1 0.753 | S. cerevisiae deletion strains, locus YOL147C, strain pex11, active compounds read low 0.979 | S. cerevisiae deletion strains, locus YOR001W, strain rrp6, active compounds read low 0.972 | S. cerevisiae deletion strains, locus YOR061W, strain CKA2, active compounds read low 0.98 | S. cerevisiae deletion strains, locus YOR069W, strain VPS5, active compounds read low 0.982 | S. cerevisiae deletion strains, locus YOR070C, strain gyp1, active compounds read low 0.995 | S. cerevisiae deletion strains, locus YOR080W, strain dia2, active compounds read low 0.97 | S. cerevisiae deletion strains, locus YOR083W, strain WHI5, active compounds read low 0.939 | S. cerevisiae deletion strains, locus YOR106W, strain vam3, active compounds read low 0.959 | S. cerevisiae deletion strains, locus YOR136W, strain idh2, active compounds read low 0.966 | S. cerevisiae deletion strains, locus YOR144C, strain elg1, active compounds read low 0.988 | S. cerevisiae deletion strains, locus YOR184W, strain ser1, active compounds read low 0.927 | S. cerevisiae deletion strains, locus YOR265W, strain rbl2, active compounds read low 0.988 | S. cerevisiae deletion strains, locus YOR270C, strain vph1, active compounds read low 1.03 | S. cerevisiae deletion strains, locus YOR290C, strain snf2, active compounds read low 0.938 | S. cerevisiae deletion strains, locus YOR316C, strain cot1, active compounds read low 0.984 | S. cerevisiae deletion strains, locus YPL051W, strain arl3, active compounds read low 0.954 | S. cerevisiae deletion strains, locus YPL078C, strain atp4, active compounds read low 0.971 | S. cerevisiae deletion strains, locus YPL106C, strain sse1, active compounds read low 1.01 | S. cerevisiae deletion strains, locus YPL240C, strain hsp82, active compounds read low 0.987 | S. cerevisiae deletion strains, locus YPL241C, strain CIN2, active compounds read low 0.986 | S. cerevisiae deletion strains, locus YPR119W, strain clb2, active compounds read low 0.987 | S. cerevisiae deletion strains, locus YPR141C, strain kar3, active compounds read low 0.947 | S. cerevisiae deletion strains, locus YPR163C, strain tif3, active compounds read low 0.968 | S. cerevisiae deletion strains, locus YPR167C, strain met16, active compounds read low 0.969 | S. cerevisiae deletion strains, strain wtn01, active compounds read low 0.928 | S. cerevisiae strains, strain wild type, active compounds read low 0.98
active: S. cerevisiae deletion strains, locus YLR418C, strain cdc73, active compounds read low 0.78 | S. cerevisiae deletion strains, locus YNL307C, strain MCK1, active compounds read low 0.796
